Article PMC5540273 (PLoS ONE, 2017)

Tests used:
Conditions in all cases: concentration: 1 μM, replicates: in singlicate; n = 1
[1] = system: TAOK1
[2] = system: TAOK2
[3] = system: TAOK3
[4] = system: TBK1
[5] = system: TEC
[6] = system: TESK1
[7] = system: TGFBR1
[8] = system: TGFBR2
[9] = system: TIE1
[10] = system: T1, TIE2
T1 construct: gene TEK

[11] = system: TLK1
[12] = system: TLK2
[13] = system: TNIK
[14] = system: TNK1
[15] = system: TNK2
[16] = system: TNNI3K
[17] = system: T2, TRKA
T2 construct: gene NTRK1

[18] = system: TRKB
[19] = system: T3, TRKC
T3 construct: gene NTRK3

[20] = system: TRPM6
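Also: KINOMEscan kinase panel screen.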

Row | SMILES | %Inh [1] [%] | %Inh [2] [%] | %Inh [3] [%] | %Inh [4] [%] | %Inh [5] [%] | %Inh [6] [%] | %Inh [7] [%] | %Inh [8] [%] | %Inh [9] [%] | %Inh [10] [%] | %Inh [11] [%] | %Inh [12] [%] | %Inh [13] [%] | %Inh [14] [%] | %Inh [15] [%] | %Inh [16] [%] | %Inh [17] [%] | %Inh [18] [%] | %Inh [19] [%] | %Inh [20] [%]
1 | Cn1cncc1-c1cc2c(Nc3ccc(OCc4ccccc4)cc3)ncnc2cn1 [GW281179] | 0 | 0 | 0 | 0 | 0 | 35 | 0 | 0 | 0 | 0 | 18 | 0 | 0 | 1 | 20 | 11 | 0 | 37 | 0 | 12
2 | O=c1cc(N2CCOCC2)nc2n(Cc3ccccc3F)ccn12 [GSK2297428] | 0 | 0 | 0 | 15 | 0 | 3 | 0 | 0 | 0 | 0 | 0 | 0 | 0 | 0 | 4 | 0 | 0 | 0 | 0 | 0
3 | O=c1cc(N2CCOCC2)nc2n(Cc3cccc(Cl)c3Cl)c3ccccc3n12 [GSK2299009] | 0 | 0 | 0 | 22 | 20 | 17 | 0 | 0 | 24 | 5 | 2 | 0 | 1 | 6 | 9 | 17 | 18 | 0 | 0 | 36
4 | NS(=O)(=O)c1cccc(N/C=C2\C(=O)Nc3ccc(S(=O)(=O)Cc4c(Cl)cccc4Cl)cc32)c1 [GSK398099] | 0 | 2 | 10 | 37 | 6 | 9 | 0 | 0 | 0 | 0 | 75 | 0 | 91.8 | 0 | 26 | 4 | 49 | 0 | 29 | 37
5 | O=C1NC(=O)C(c2ccc(Cl)cc2)=C1Nc1ccc(O)cc1 [SB-340867] | 0 | 0 | 0 | 0 | 0 | 12 | 1 | 0 | 0 | 0 | 10 | 0 | 0 | 46 | 0 | 0 | 0 | 5 | 0 | 9
6 | CNC(=O)c1ccc(C)c(-n2c(C)cc(OCc3ccc(F)cc3F)c(Br)c2=O)c1 | 0 | 0 | 0 | 0 | 1 | 13 | 0 | 0 | 1 | 0 | 0 | 0 | 0 | 0 | 0 | 0 | 0 | 0 | 0 | 0
7 | COc1ccc(Nc2nccc(N3CCC(NC(=O)C(C)c4ccc(Cl)cc4)CC3)n2)cc1 (stereo not shown) [GSK1379812] | 0 | 0 | 0 | 21 | 0 | 0 | 3 | 0 | 0 | 0 | 7 | 0 | 0 | 0 | 8 | 2 | 49 | 0 | 0 | 0
8 | Cc1ccc(NC(=O)c2ccc(Cl)cc2)cc1-c1ccc(C(=O)Nc2ccncc2)cc1 [GSK1398467] | 0 | 0 | 0 | 7 | 12 | 14 | 1 | 0 | 0 | 0 | 8 | 3 | 0 | 9 | 25 | 21 | 0 | 0 | 25 | 19
9 | Cc1cnc(N)c(/C=C/c2cncc(C(=O)NCCc3ccc(Cl)cc3Cl)c2)c1.Cl [GSK190937] | 11 | 0 | 25 | 12 | 18 | 1 | 0 | 0 | 20 | 0 | 0 | 0 | 9 | 0 | 11 | 0 | 35 | 0 | 0 | 0
10 | Cc1ccc(NC(=O)Nc2ccccc2F)cc1-c1ccc(C(=O)Nc2ccncc2)cc1 [GSK1398477] | 0 | 0 | 0 | 13 | 24 | 2 | 0 | 13 | 35 | 0 | 6 | 0 | 10 | 10 | 34 | 53 | 10 | 0 | 0 | 21
11 | Nc1ncnc2occ(-c3ccc4c(c3)CCN4C(=O)Cc3cc(F)ccc3F)c12 [GSK2645446] | 0 | 6 | 0 | 10 | 0 | 0 | 0 | 0 | 45 | 0 | 0 | 0 | 0 | 0 | 0 | 0 | 9 | 0 | 0 | 0
12 | CNCc1ccc2nc(NC(=O)c3ccc(C(C)(C)C)cc3)cn2c1 | 100 | 22 | 93.2 | 0 | 2 | 0 | 3 | 2 | 6 | 4 | 0 | 0 | 8 | 0 | 1 | 6 | 39 | 58 | 28 | 1
13 | COC(=O)C(NC(=O)NC1CCN(c2ccnc(Nc3ccc(F)cc3)n2)C1)c1ccccc1 (stereo not shown) [GSK1379712] | 0 | 0 | 0 | 18 | 11 | 0 | 26 | 0 | 0 | 0 | 14 | 6 | 17 | 0 | 0 | 24 | 51 | 6 | 29 | 44
14 | Cc1ccccc1Cn1ccn2c(=O)cc(N3CCOCC3)nc12 [GSK2269905] | 0 | 0 | 0 | 0 | 16 | 15 | 0 | 0 | 0 | 0 | 0 | 0 | 0 | 6 | 32 | 4 | 0 | 0 | 0 | 2
15 | COc1cc2ncnc(Nc3cccc(Br)c3)c2cc1OC.Cl [GI230329] | 0 | 0 | 0 | 7 | 0 | 31 | 1 | 0 | 0 | 0 | 0 | 0 | 10 | 0 | 8 | 15 | 45 | 32 | – | 0
16 | Cc1ccc(-c2nc(Nc3ccncc3)c3ccccc3n2)s1 [GSK189015] | 0 | 0 | 5 | 7 | 8 | 61 | 6 | 21 | 19 | 12 | 0 | 0 | 8 | 29 | 19 | 14 | 44 | 0 | 0 | 15
